Measured values taken from PubChem BioAssay AID1159580 (chemical genetic matrix, 2015).
In all, about 5,500 compounds went through this assay and about 2,000 (36%) were called active. Not shown: some 18% with an inconclusive outcome. Rule as the data show it: active = normalized growth mostly below about 0.91 (no sharp cut-off); inconclusive = no clear call, values can overlap the other calls; inactive = mostly above about 0.92. Some of the results follow.

Assay: chemical genetic growth profiling, strain panel (AID 1159580);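 also: tested at 20 µM; growth read once vehicle control cultures reached saturation at 30 °C; 1 = growth at the plate median or of vehicle wells; lower values mean less growth of the strain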
Conditions: S. cerevisiae deletion strains, growth OD

Measured: normalized growth

CC(C)c1c(C(=O)c2ccccc2)c(-c2ccccc2)c(-c2ccc(F)cc2)n1CC[C@@H](O)C[C@@H](O)CC(=O)O
inactive: locus YAL030W, strain snc1, stronger effect = lower value 0.94 | locus YBR009C, strain hhf1, stronger effect = lower value 0.924 | locus YBR171W, strain sec66, stronger effect = lower value 0.984 | locus YCL011C, strain gbp2, stronger effect = lower value 0.942 | locus YCL069W, strain vba3, stronger effect = lower value 0.934 | locus YDL005C, strain med2, stronger effect = lower value 0.987 | locus YDL040C, strain nat1, stronger effect = lower value 0.99 | locus YDR001C, strain nth1, stronger effect = lower value 0.957 | locus YDR159W, strain sac3, stronger effect = lower value 0.882 | locus YDR195W, strain ref2 1.04 | locus YDR297W, strain sur2, stronger effect = lower value 0.946 | locus YDR335W, strain msn5, stronger effect = lower value 0.919 | locus YDR392W, strain spt3, stronger effect = lower value 1.01 | locus YEL037C, strain rad23, stronger effect = lower value 0.935 | locus YEL061C, strain CIN8 (second series), stronger effect = lower value 0.955 | locus YER016W, strain bim1, stronger effect = lower value 0.949 | locus YER111C, strain swi4, stronger effect = lower value 0.981 | locus YER155C, strain BEM2 (second series), stronger effect = lower value 0.917 | locus YGL167C, strain pmr1, stronger effect = lower value 1 | locus YGL173C, strain kem1, stronger effect = lower value 0.907 | locus YGL227W, strain vid30, stronger effect = lower value 0.962 | locus YGL240W, strain doc1, stronger effect = lower value 0.981 | locus YJL095W, strain BCK1 (second series), stronger effect = lower value 0.957 | locus YJL115W, strain asf1, stronger effect = lower value 0.953 | locus YJL129C, strain trk1, stronger effect = lower value 0.916 | locus YJL164C, strain tpk1, stronger effect = lower value 0.922 | locus YJL166W, strain qcr8, stronger effect = lower value 0.926 | locus YKL160W, strain elf1, stronger effect = lower value 0.921 | locus YKR026C, strain gcn3, stronger effect = lower value 0.952 | locus YKR091W, strain srl3, stronger effect = lower value 0.98 | locus YLL026W, stronger effect = lower value 0.937 | locus YLL041C, strain sdh2, stronger effect = lower value 0.981 | locus YLR027C, strain aat2, stronger effect = lower value 0.933 | locus YLR258W, strain gsy2, stronger effect = lower value 0.932 | locus YLR262C, strain YPT6 (second series), stronger effect = lower value 0.973 | locus YLR320W, strain mms22, stronger effect = lower value 0.899 | locus YLR342W, strain FKS1, stronger effect = lower value 0.94 | locus YLR384C, strain iki3, stronger effect = lower value 0.959 | locus YML120C, strain ndi1, stronger effect = lower value 0.93 | locus YMR058W, strain fet3, stronger effect = lower value 0.909 | locus YMR129W, stronger effect = lower value 0.946 | locus YMR205C, strain PFK2, stronger effect = lower value 0.946 | locus YNL071W, strain lat1, stronger effect = lower value 0.939 | locus YNL209W, strain ssb2, stronger effect = lower value 0.939 | locus YNL248C, strain rpa49, stronger effect = lower value 1.02 | locus YNL322C, strain KRE1 (second series), stronger effect = lower value 0.977 | locus YNR049C, strain mso1, stronger effect = lower value 0.952 | locus YOR080W, strain dia2, stronger effect = lower value 0.939 | locus YOR106W, strain vam3, stronger effect = lower value 0.877 | locus YOR265W, strain rbl2, stronger effect = lower value 0.95 | locus YOR290C, strain snf2, stronger effect = lower value 0.895 | locus YPL078C, strain atp4, stronger effect = lower value 0.908 | locus YPL106C, strain sse1, stronger effect = lower value 1.11 | locus YPL240C, strain hsp82, stronger effect = lower value 0.971

COc1cc2c(cc1OC)C(C)N(C(=O)c1sc3ccccc3c1Cl)CC2 (stereo not given)
inactive: locus YAR019C, strain CDC15, stronger effect = lower value 0.981 | locus YBL105C, strain PKC1, stronger effect = lower value 0.975 | locus YBR135W, strain CKS1, stronger effect = lower value 0.97 | locus YBR136W, strain MEC1, stronger effect = lower value 0.975 | locus YBR160W, strain CDC28, stronger effect = lower value 0.968 | locus YDL017W, strain CDC7, stronger effect = lower value 0.98 | locus YDL028C, strain MPS1, stronger effect = lower value 0.982 | locus YDL101C, strain DUN1, stronger effect = lower value 0.982 | locus YDL108W, strain KIN28, stronger effect = lower value 0.974 | locus YDL132W, strain cdc53, stronger effect = lower value 0.974 | locus YDL214C, strain PRR2, stronger effect = lower value 0.928 | locus YDR052C, strain DBF4, stronger effect = lower value 0.989 | locus YDR054C, strain cdc34, stronger effect = lower value 0.972 | locus YDR226W, strain ADK1, stronger effect = lower value 0.975 | locus YDR477W, strain SNF1, stronger effect = lower value 0.934 | locus YER123W, strain YCK3, stronger effect = lower value 0.9 | locus YER133W, strain GLC7, stronger effect = lower value 0.936 | locus YFL009W, strain cdc4, stronger effect = lower value 0.972 | locus YFL029C, strain CAK1, stronger effect = lower value 0.968 | locus YFR003C, strain YPI1, stronger effect = lower value 0.978 | locus YFR019W, strain FAB1, stronger effect = lower value 0.943 | locus YFR028C, strain CDC14, stronger effect = lower value 0.977 | locus YGR040W, strain KSS1, stronger effect = lower value 0.899 | locus YGR052W, strain FMP48, stronger effect = lower value 0.981 | locus YGR092W, strain DBF2, stronger effect = lower value 0.921 | locus YHR030C, strain SLT2, stronger effect = lower value 0.93 | locus YHR079C, strain IRE1, stronger effect = lower value 0.933 | locus YHR082C, strain KSP1, stronger effect = lower value 0.958 | locus YHR205W, strain SCH9, stronger effect = lower value 0.976 | locus YIL147C, strain SLN1, stronger effect = lower value 0.984 | locus YJL095W, strain BCK1, stronger effect = lower value 0.947 | locus YJL128C, strain PBS2, stronger effect = lower value 0.955 | locus YJL157C, strain FAR1, stronger effect = lower value 0.912 | locus YJR016C, strain ILV3, stronger effect = lower value 0.97 | locus YJR066W, strain TOR1 (second series), stronger effect = lower value 0.891 | locus YJR066W, strain TOR1, stronger effect = lower value 0.983 | locus YKL048C, strain ELM1, stronger effect = lower value 0.928 | locus YKL067W, strain YNK1, stronger effect = lower value 0.943 | locus YKL101W, strain HSL1, stronger effect = lower value 0.897 | locus YKL193C, strain SDS22, stronger effect = lower value 0.981 | locus YKL203C, strain TOR2, stronger effect = lower value 0.959 | locus YLR113W, strain HOG1, stronger effect = lower value 0.865 | locus YLR133W, strain CKI1, stronger effect = lower value 0.916 | locus YLR403W, strain SFP1, stronger effect = lower value 0.906 | locus YML070W, strain DAK1, stronger effect = lower value 0.912 | locus YMR001C, strain CDC5, stronger effect = lower value 0.975 | locus YMR205C, strain PFK2 (second series), stronger effect = lower value 0.948 | locus YMR277W, strain FCP1, stronger effect = lower value 0.978 | locus YNL006W, strain LST8, stronger effect = lower value 0.99 | locus YNL020C, strain ARK1, stronger effect = lower value 0.922 | locus YNL161W, strain CBK1, stronger effect = lower value 0.97 | locus YNL183C, strain NPR1, stronger effect = lower value 0.948 | locus YNL207W, strain RIO2, stronger effect = lower value 0.978 | locus YNL222W, strain SSU72, stronger effect = lower value 0.966 | locus YNL307C, strain MCK1 (second series), stronger effect = lower value 0.911 | locus YOL078W, strain AVO1, stronger effect = lower value 0.972 | locus YOL136C, strain PFK27, stronger effect = lower value 0.906 | locus YOR061W, strain CKA2, stronger effect = lower value 0.914 | locus YOR119C, strain RIO1, stronger effect = lower value 0.982 | locus YOR231W, strain MKK1, stronger effect = lower value 0.891 | locus YOR329C, strain SCD5, stronger effect = lower value 0.978 | locus YPL031C, strain PHO85, stronger effect = lower value 0.927 | locus YPL153C, strain RAD53, stronger effect = lower value 0.905 | locus YPL204W, strain HRR25, stronger effect = lower value 0.905 | locus YPL209C, strain IPL1, stronger effect = lower value 0.968 | locus YPL256C, strain CLN2, stronger effect = lower value 0.894 | locus YPR025C, strain CCL1, stronger effect = lower value 0.976 | locus YPR106W, strain ISR1, stronger effect = lower value 0.963 | locus YPR111W, strain DBF20, stronger effect = lower value 0.949 | strain NNK1, stronger effect = lower value 0.972 | strain TSCII, stronger effect = lower value 0.969
